The molecules below were run against T1, Aspartate--tRNA(Asp/Asn) ligase (Mycobacterium tuberculosis (strain ATCC 25618 / H37Rv)) (UniProt P9WFW3) (assay: Assay for Asp RNA synthetase-1 from Mycobacterium tuberculosis). Conditions: 30 µM.
T1 sequence (whole entry): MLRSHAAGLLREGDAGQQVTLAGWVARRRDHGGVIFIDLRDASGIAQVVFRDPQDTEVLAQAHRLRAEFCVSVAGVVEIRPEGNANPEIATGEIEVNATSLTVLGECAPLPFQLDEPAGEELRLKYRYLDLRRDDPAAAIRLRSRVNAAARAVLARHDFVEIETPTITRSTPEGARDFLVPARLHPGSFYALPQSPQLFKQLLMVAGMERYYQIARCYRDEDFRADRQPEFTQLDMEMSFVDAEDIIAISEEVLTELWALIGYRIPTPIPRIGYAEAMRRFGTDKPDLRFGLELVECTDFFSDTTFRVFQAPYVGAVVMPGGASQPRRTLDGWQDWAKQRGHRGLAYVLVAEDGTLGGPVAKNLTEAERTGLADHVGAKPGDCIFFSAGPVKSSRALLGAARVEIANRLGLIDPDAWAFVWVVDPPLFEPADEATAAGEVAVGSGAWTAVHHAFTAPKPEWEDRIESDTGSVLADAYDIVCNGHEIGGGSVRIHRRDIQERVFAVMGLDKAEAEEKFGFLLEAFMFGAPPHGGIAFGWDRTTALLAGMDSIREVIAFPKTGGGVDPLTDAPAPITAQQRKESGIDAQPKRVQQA
Type: functional
Set-up: scale not given: in the data most compounds retested in dose-response had high values

| Compound | Percent Effect |
| --- | --- |
| CC1CCN(C(CNC(=O)CCn2cccn2)c2cccs2)CC1 (stereo not given) | -0.241% |
| CCC(=O)NCC(=O)NCc1cc(Br)ccc1OC(F)F | -1.92% |
| N#Cc1cccc(CS(=O)(=O)NCCC(O)c2ccccc2)c1 (stereo not given) | -1.46% |
| CC(C)N(C)CC(=O)NC1CCc2nccn2C1 (stereo not given) | 1.39% |
| FC(F)(F)COCCN1CCCC(c2noc(C3CC3)n2)C1 (stereo not given) | -0.517% |
| Cc1cccnc1NC(=O)C1CCCN1Cc1ccccc1 (stereo not given) | -1.55% |
| FC(F)(F)C1CCCn2c(CNCc3ccsc3)nnc21 (stereo not given) | -1.78% |
| CCOC(=O)C1CCCN(c2ccc(-c3nc(C)no3)cn2)C1 (stereo not given) | -0.931% |
| CSC(C)(C)CNC(=O)NC1CCSCC1 | 0.103% |
| CCC(O)CNC(=O)C1(N(C)Cc2ccccc2)Cc2ccccc2C1 (stereo not given) | 2.72% |
| CCOc1cccc(C(C)NCc2ccc(OC)c(OC)c2OC)c1 (stereo not given) | -1.94% |
| O=C(O)[C@]12CCCN(Cc3ccncc3)[C@@H]1CCN(c1cnccn1)C2 | 0.862% |
| CC(C)n1ccnc1C1CCCN(c2ccnc3ccccc23)C1 (stereo not given) | -3.69% |
| CCn1nc(C)c(CNC(=O)c2cn(CCC3CCCCN3)nn2)c1C (stereo not given) | 0.0575% |
| Cc1cnn(C2CN(CC(O)c3ccc(F)cc3)C2)c1 (stereo not given) | -2.19% |
| Cc1ccc(C2COCCN2C(=O)c2ccc(N(C)C)cc2)o1 (stereo not given) | -0.816% |
| c1cn(Cc2nnc(C3CCN(c4nccs4)CC3)n2C2CC2)cn1 | -3.69% |
| CCSCCC(=O)Nc1ncn(Cc2cccnc2)n1 | -2.31% |
| CCn1nc(CC(C)C)cc1C(=O)N1CC[C@@H](O)C1 | -5.25% |
| O=C(C1CC(=O)N(C2CCCC2)C1)N1CCN(CCn2cccc2)CC1 (stereo not given) | -2.4% |

| Compound | Percent Effect |
| --- | --- |
| CC(C)CN1CCCn2nc(CNC(=O)CCCc3cn[nH]c3)cc2C1 | -0.885% |
| O=C(Nc1cccc(OCc2cccc(F)c2)c1)C1COCCO1 (stereo not given) | 0.563% |
| O=S1(=O)C[C@@H]2[C@H](C1)N(Cc1cc(Cl)cc(Cl)c1)CCN2CC1CC1 | 0.655% |
| COc1ccccc1OCCN1CCCC(c2noc(C3CC3)n2)C1 (stereo not given) | -2.65% |
| Cc1cc(C)n(CC2CCCCN2CC(=O)Nc2nncs2)n1 (stereo not given) | -0.218% |
| COc1cc(C(=O)N(CCC#N)Cc2ccccn2)cc(OC)c1C | -3.83% |
| Cc1c[nH]c(CN(C)C(=O)c2cccc(CCC(C)(C)O)c2)n1 | -1% |
| Cc1noc(C)c1C(=O)N(C)Cc1nc(-c2ccccn2)no1 | -3.85% |
| CCC(=O)N1CC[C@@H](c2ccc3ccccc3c2)[C@H](O)C1 | 2.26% |
| CCN(CC1CN(Cc2ncc(C)o2)CCO1)c1cccnn1 (stereo not given) | -1.34% |
| O=C1O[C@@H]2CN(Cc3ccccc3)C[C@@H]2N1CCCN1CCOCC1 | -3.37% |
| CCc1nsc(NC2CCCn3nc(COC)nc32)n1 (stereo not given) | -2.56% |
| CC(O)CN1CCN(C(=O)c2cnn(-c3ccc(Cl)cc3)c2)CC1 (stereo not given) | -5.67% |
| CC(C)CN1CCc2[nH]cnc2C12CCN(C(=O)c1cccnc1)CC2 | 1.3% |
| COC1CCCN(C(=O)Nc2nc(C)n(C)n2)C1 (stereo not given) | -3.53% |
| O=C(O)c1csc(S(=O)(=O)N2CCCc3ccc(F)cc32)c1 | 1.9% |
| CC(C)CN1CCCn2nc(CNC(=O)CCN)cc2C1 | -0.839% |
| Cc1ccccc1CS(=O)(=O)NCCCN1CCCCC1 | -2.17% |
| Cc1cc(F)ccc1CN1CCC(O)(CN2CCCCC2)C1 (stereo not given) | -0.747% |
| CC(C)N1CCC(NCc2cccnc2N(C)C)CC1 | -1.8% |
